The sample as a whole holds a higher share of the strongest signals than the screen did.
Assays:
Test in all cases: glycan array binding signal (z-score within array); higher = stronger binding
Settings in all cases: glycan notation: IUPAC condensed, linker removed
[1] = molecular target: Fuc(a1-2)Gal(b1-3)[Fuc(a1-4)]GlcNAc(b1-3)[Fuc(a1-3)[Gal(b1-4)]GlcNAc(b1-6)]Gal(b1-4)Glc
In short: (§1)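 Arrays were curated from the Consortium for Functional Glycomics database, 3228 in total, and kept only where the protein sequence was available. Binding is expressed as a within-array Z-score. This score was averaged across arrays of the same protein sequence at different concentrations or buffers and across linkers, and negative values can be read as non-binding.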

[2] = molecular target: Fuc(a1-2)Gal(b1-4)[Fuc(a1-3)]GlcNAc(b1-2)[Fuc(a1-2)Gal(b1-4)[Fuc(a1-3)]GlcNAc(b1-4)]Man(a1-3)[Fuc(a1-2)Gal(b1-4)[Fuc(a1-3)]GlcNAc(b1-2)Man(a1-6)]Man(b1-4)GlcNAc(b1-4)GlcNAc
In short: as §1

[3] = molecular target: Fuc(a1-2)[Gal(a1-3)]Gal(b1-3)GlcNAc
In short: as §1

[4] = molecular target: Fuc(a1-2)[Gal(a1-3)]Gal(b1-4)[Fuc(a1-3)]Glc
In short: as §1

[5] = molecular target: Fuc(a1-2)[GalNAc(a1-3)]Gal(b1-3)GlcNAc(b1-2)Man(a1-3)[Fuc(a1-2)[GalNAc(a1-3)]Gal(b1-3)GlcNAc(b1-2)Man(a1-6)]Man(b1-4)GlcNAc(b1-4)GlcNAc
In short: as §1

[6] = molecular target: Fuc(a1-2)[GalNAc(a1-3)]Gal(b1-4)GlcNAc(b1-3)GalNAc
In short: as §1

[7] = molecular target: Fuc(a1-2)[GalNAc(a1-4)]Gal(b1-4)GlcNAc
In short: as §1

[8] = molecular target: Gal(b1-3)GalNAc(b1-4)[Neu5Ac(a2-3)]Gal(b1-4)Glc
In short: as §1

[9] = molecular target: Gal(b1-3)GlcNAc(b1-2)Man(a1-3)[Gal(b1-3)GlcNAc(b1-2)Man(a1-6)]Man(b1-4)GlcNAc(b1-4)[Fuc(a1-6)]GlcNAc
In short: as §1

[10] = molecular target: Gal(b1-3)GlcNAc(b1-2)Man(a1-3)[GlcNAc(b1-4)][Gal(b1-3)GlcNAc(b1-2)Man(a1-6)]Man(b1-4)GlcNAc(b1-4)GlcNAc
In short: as §1

[11] = molecular target: Gal(b1-4)Glc6S
In short: as §1

[12] = molecular target: Gal(b1-4)GlcNAc(b1-2)Man(a1-3)[Gal(b1-4)GlcNAc(b1-2)Man(a1-6)]Man(b1-4)GlcNAc(b1-4)[Fuc(a1-6)]GlcNAc
In short: as §1

[13] = molecular target: Gal(b1-4)GlcNAc(b1-2)Man(a1-3)[Gal(b1-4)GlcNAc(b1-2)Man(a1-6)][Gal(b1-4)GlcNAc(b1-4)]Man(b1-4)GlcNAc(b1-4)[Fuc(a1-6)]GlcNAc
In short: as §1

[14] = molecular target: Gal(b1-4)GlcNAc(b1-3)Gal(b1-3)GalNAc
In short: as §1

[15] = molecular target: Gal(b1-4)GlcNAc(b1-3)Gal(b1-4)GlcNAc(b1-2)Man(a1-3)[Gal(b1-4)GlcNAc(b1-3)Gal(b1-4)GlcNAc(b1-2)Man(a1-6)]Man(b1-4)GlcNAc(b1-4)[Fuc(a1-6)]GlcNAc
In short: as §1

[16] = molecular target: Gal(b1-4)GlcNAc(b1-3)Gal(b1-4)GlcNAc(b1-3)Gal(b1-4)GlcNAc(b1-2)Man(a1-3)[Gal(b1-4)GlcNAc(b1-3)Gal(b1-4)GlcNAc(b1-3)Gal(b1-4)GlcNAc(b1-2)Man(a1-6)]Man(b1-4)GlcNAc(b1-4)[Fuc(a1-6)]GlcNAc
In short: as §1

[17] = molecular target: Gal(b1-4)GlcNAc(b1-3)Gal(b1-4)GlcNAc(b1-3)Gal(b1-4)GlcNAc(b1-3)Gal(b1-4)GlcNAc(b1-2)Man(a1-3)[Gal(b1-4)GlcNAc(b1-3)Gal(b1-4)GlcNAc(b1-3)Gal(b1-4)GlcNAc(b1-3)Gal(b1-4)GlcNAc(b1-2)Man(a1-6)]Man(b1-4)GlcNAc(b1-4)[Fuc(a1-6)]GlcNAc
In short: as §1

[18] = molecular target: Gal(b1-4)GlcNAc(b1-3)Gal(b1-4)GlcNAc(b1-3)Gal(b1-4)GlcNAc(b1-3)Gal(b1-4)GlcNAc(b1-3)Gal(b1-4)GlcNAc(b1-2)Man(a1-3)[Gal(b1-4)GlcNAc(b1-3)Gal(b1-4)GlcNAc(b1-3)Gal(b1-4)GlcNAc(b1-3)Gal(b1-4)GlcNAc(b1-3)Gal(b1-4)GlcNAc(b1-2)Man(a1-6)]Man(b1-4)GlcNAc(b1-4)[Fuc(a1-6)]GlcNAc
In short: as §1

[19] = molecular target: Gal(b1-4)GlcNAc(b1-3)Gal(b1-4)GlcNAc(b1-6)[Gal(b1-3)]GalNAc
In short: as §1

[20] = molecular target: Gal3S(b1-4)GlcNAc
In short: as §1

[21] = molecular target: Gal6S(b1-3)GlcNAc6S
In short: as §1

[22] = molecular target: GalNAc(b1-3)Gal(a1-6)Gal(b1-4)Glc
In short: as §1

[23] = molecular target: GalNAc(b1-4)Gal(b1-4)Glc
In short: as §1

B1: HML-Native (Hypnea musciformis), P84871 (protein)
chain: QKFCTLDIAPVCCQIVIGGGMYTAGNACMCEGFVSGVGRCENPKECPCTREAQIPSCCSSRWGLVSVTGKCACDCLGGTVAFPEPCPSPY
Question: B1 was tested. Which “glycan array binding signal (z-score)” value [1] did it give?
Answer: The value was -0.188.

Question: What about the “glycan array binding signal (z-score)” value [2] of the same binder?
Answer: Its value is -0.059.

Question: What about the “glycan array binding signal (z-score)” value [3] of the same binder?
Answer: The value was -0.211.

Question: And the “glycan array binding signal (z-score)” value [4]?
Answer: Its value is -0.283.

Question: What about the “glycan array binding signal (z-score)” value [5] of the same binder?
Answer: Its value is -0.093.

Question: What about the “glycan array binding signal (z-score)” value [6] of the same binder?
Answer: Its value is -0.302.

Question: And the “glycan array binding signal (z-score)” value [7]?
Answer: The value was -0.162.

Question: What about the “glycan array binding signal (z-score)” value [8] of the same binder?
Answer: Its value is -0.318.

Question: And the “glycan array binding signal (z-score)” value [9]?
Answer: The value was 5.16.

Question: What about the “glycan array binding signal (z-score)” value [10] of the same binder?
Answer: The value was -0.276.

Question: What about the “glycan array binding signal (z-score)” value [11] of the same binder?
Answer: Its value is -0.313.

Question: What about the “glycan array binding signal (z-score)” value [12] of the same binder?
Answer: The value was 5.65.

Question: What about the “glycan array binding signal (z-score)” value [13] of the same binder?
Answer: The value was 1.48.

Question: And the “glycan array binding signal (z-score)” value [14]?
Answer: Its value is -0.238.

Question: What about the “glycan array binding signal (z-score)” value [15] of the same binder?
Answer: Its value is 5.52.

Question: And the “glycan array binding signal (z-score)” value [16]?
Answer: Its value is 4.93.

Question: And the “glycan array binding signal (z-score)” value [17]?
Answer: Its value is 4.9.

Question: What about the “glycan array binding signal (z-score)” value [18] of the same binder?
Answer: The value was 4.8.

Question: And the “glycan array binding signal (z-score)” value [19]?
Answer: The value was -0.192.

Question: And the “glycan array binding signal (z-score)” value [20]?
Answer: Its value is -0.233.

Question: And the “glycan array binding signal (z-score)” value [21]?
Answer: Its value is -0.323.

Question: And the “glycan array binding signal (z-score)” value [22]?
Answer: The value was -0.345.

Question: And the “glycan array binding signal (z-score)” value [23]?
Answer: The value was -0.252.
